# This is a sample that favours compounds with a hit; in the whole collection about 5.4% have one here.
# SMARCA2 activ: SMARCA2 function activation, primary screen. AID 652017. hit rate 1% among 370,000. activation, % at 9.1 µM. MG213 cells, MMTV-luciferase reporter, dexamethasone, overnight; in the data active = activation above about 7.8%;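 note: 0% = vehicle wells and 100% = reference activator wells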
# ALR H2O2 inh: inhibitors of human sulfhydryl oxidase ALR; purified ALR, DTT oxidation, H2O2 HRP-luminol luminescence; inhibition, % (no concentration beside the values); hit rate 3.8% among 290,000; AID 485317;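 active = mean replicate inhibition above about 79%, with every replicate also reaching it, limit read from the data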
# Target sequence (P55789 whole entry, looked up): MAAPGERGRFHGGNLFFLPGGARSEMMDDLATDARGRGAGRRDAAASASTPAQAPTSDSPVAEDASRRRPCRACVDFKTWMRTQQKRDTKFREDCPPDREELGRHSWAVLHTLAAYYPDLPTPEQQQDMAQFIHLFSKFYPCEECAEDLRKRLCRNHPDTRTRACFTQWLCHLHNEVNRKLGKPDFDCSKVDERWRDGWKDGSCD
# beta cell repl: MIN6 beta-cell proliferation induction | AID 2380 | MIN6 cells proliferation, ATPlite luminescence, 48 h; cells starved in 0.2% serum; 100% = growth in 10% serum | proliferation, % at 10 µM | hit rate 0.29% among 330,000;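 active = compounds whose signal lies at least 3.5 SD above the mean of all wells on their plate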;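 note: 0% = DMSO-treated cells in low-serum medium and 100% = 10% serum control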
# PfM18AAP inh: blocks P. falciparum M18 aspartyl aminopeptidase | recombinant PfM18AAP, H-Glu-NHMec fluorogenic cleavage | inhibition, % at 7.35 µM | hit rate 1.2% among 290,000 | AID 1822;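 active = inhibition above the campaign mean inhibition over all tested compounds plus 3 SD, cut at about 28% in these data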;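 note: 0% = plate median of test compound wells and 100% = 2 mM ZnCl2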
# Granule exo inh: lytic granule exocytosis inhibition; inhibition, % at 10 µM; AID 651702; TALL-104 LAMP-1 surface exposure, flow cytometry; cells stimulated with thapsigargin and PMA; hit rate 0.66% among 360,000;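 active = inhibition above about 55%, limit read from the data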
# GASC-1 inh: blocks human GASC-1 demethylase activity | Q9H3R0 | GST-JMJD2C(1-420) H3K9me3 demethylation, DELFIA europium | inhibition, % at 2.35 µM | hit rate 0.069% among 330,000;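 active = more than half of a compound's replicate wells show inhibition beyond 50%, single wells judged on their own value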;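 note: signal counts dimethyl H3K9 product captured on neutravidin plate; 0% = median of DMSO wells and 100% = 0.3 times that DMSO median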
# Active calls of the source: *; · = no result given.
SMILES,SMARCA2 activ,ALR H2O2 inh,beta cell repl,PfM18AAP inh,Granule exo inh,GASC-1 inh
O=C(NCCN1CCC2(CC1)C(=O)NCN2c1ccccc1)c1ccc(Cl)c(Cl)c1,1,·,·,·,·,·
O=c1[nH]c2cc(Cl)ccc2n1C1CCN(Cc2ccc(-c3nc4ccc(F)cc4nc3-c3ccccc3)cc2)CC1,1,·,·,·,·,·
Cn1c(O)c(C(=Nc2ccccc2)SCc2ccccc2Cl)c(=O)n(C)c1=O,-4,96*,-2,-11,-4,7
CCC12C=CCN3CCC4(c5cc(Br)c(OC)cc5N(C)C4C(O)(C(=O)OC)C1OC(C)=O)C32 (stereo not given),-4,85*,0,3,3,-6
CCc1cc(OC)c(CCN)cc1OC,0,·,·,·,·,·
O=C(Nc1ccccc1)N1Cc2cc(Br)ccc2-n2nncc2C1,-2,·,·,·,·,·
c1ccc2c3c(ccc2c1)OCC1CONC31 (stereo not given),-2,-14,-2,0,·,82*
CN1c2ccc(Br)cc2[C@H]2NCC[C@H]2[C@H]1CO,-1,·,·,·,·,·
COc1ccc(CN2C(=O)NC(=O)/C(=C\c3ccco3)C2=O)cc1,-1,2,1,5,-1,11
CC(C)(C)C(O)C(Oc1ccc(Cl)cc1)n1cncn1 (stereo not given),-1,-2,2,-7,-6,19
COc1c(C=C2C(=O)NC(=O)NC2=O)c(CCN(C)C(=O)c2ccccc2)cc2c1OCO2,-1,96*,-2,16,0,-3
Clc1cc(Cl)cc(CN2Cc3cc(Br)ccc3-n3nncc3C2)c1,-2,·,·,·,·,·
CCN1CCN(c2ccc(N)c(C)c2)CC1,-2,96*,-3,1,3,-17
COC(=O)c1nc(-c2ccc3c(n2)C(=O)C(N)=C(OC)C3=O)c(N)c(-c2ccc(OC)c(OC)c2O)c1C,5,-13,-6,32*,4,-1
N#CC1c2ccccc2-n2nncc2CN1C(=O)c1ccc([N+](=O)[O-])o1 (stereo not given),-2,·,·,·,·,·
COc1cc(/C=C(/C)[N+](=O)[O-])ccc1OCc1ccccc1Cl,·,3,-6,30*,85*,0
O=C(CSc1ccccc1)N1CCC2(CC1)OCCO2,4,-10,0,4,-1,0
N/C(=N\[N+](=O)[O-])N/N=C/c1ccc(O)cc1,3,97*,-1,-1,-1,-3
S=C=Nc1cccc(C2(N3CCCCC3)CCCCC2)c1,11*,-18,-8,·,0,·
Oc1ccc(-[n+]2c(-c3ccccc3)cc(-c3ccccc3)cc2-c2ccccc2)cc1,-3,-6,-8,·,28,-1
COc1cc(C(=O)N/N=C/C23CC[C@@H](O)CC2(O)CC[C@@H]2[C@@H]3CCC3(C)C(C4=CC(=O)OC4)CCC23O)ccc1O (stereo not given in full),-1,95*,1,4,-6,10
O=C1/C(=C/c2ccc3c(c2)OCO3)N2CCC1CC2,-3,3,0,2,9,9
C[C@H]1CNCCN1c1ccc(N2CC[C@@H](O)C2)c(C#N)c1,-3,·,·,·,·,·
COc1ccc2c3c([nH]c2c1)[C@H](C=C(C)C)N1C(=O)[C@@H]2CCCN2C(=O)[C@@H]1C3,-1,·,·,·,·,·
COc1cc(C=C2C(=O)NC(=O)NC2=O)ccc1OCc1ccc([N+](=O)[O-])cc1,2,·,·,1,-3,·
SMILES,SMARCA2 activ,ALR H2O2 inh,beta cell repl,PfM18AAP inh,Granule exo inh,GASC-1 inh
Cc1ccc(NC(=O)CN2C(=O)CN=C(c3ccccc3)c3cc(Cl)ccc32)cc1,-3,·,-6,0,-4,14
CN(C)P1(N(C)C)=Nc2c(c(N)nn2C)C(c2ccccc2)=N1,1,86*,0,3,-3,-5
NC(=O)Cn1cc(C=C2C(=O)NC(=O)NC2=O)c2ccccc21,-2,-6,-4,29*,-3,7
CCOC(=O)c1cc(CC)sc1/N=C/c1c(O)[nH]c(=S)[nH]c1=O,-5,98*,0,-11,1,-4
CCSC(=O)N1CCCCCC1,7.8*,11,-1,·,-2,12
CNCCc1ccc(O)c(O)c1,0,97*,-8,·,-4,27

# Assay outcomes from PubChem.
